Screening data as filed in PubChem.
FLuc modulator: qHTS profiling assay for firefly luciferase inhibitor/activator using purifed enzyme and Km concentrations of substrates (counterscreen for miR-21 project); Luciferin 4-monooxygenase (Photinus pyralis), P08659; purified FLuc, Km substrates, luminescence inhibition; Potency, µM (highest dose often 57.5 µM), most hits filed as inhibitors; 360,000 tested, 6.9% active; further: nearly all actives have a fitted effect of over 55% in size
Target sequence (P08659 whole entry, looked up): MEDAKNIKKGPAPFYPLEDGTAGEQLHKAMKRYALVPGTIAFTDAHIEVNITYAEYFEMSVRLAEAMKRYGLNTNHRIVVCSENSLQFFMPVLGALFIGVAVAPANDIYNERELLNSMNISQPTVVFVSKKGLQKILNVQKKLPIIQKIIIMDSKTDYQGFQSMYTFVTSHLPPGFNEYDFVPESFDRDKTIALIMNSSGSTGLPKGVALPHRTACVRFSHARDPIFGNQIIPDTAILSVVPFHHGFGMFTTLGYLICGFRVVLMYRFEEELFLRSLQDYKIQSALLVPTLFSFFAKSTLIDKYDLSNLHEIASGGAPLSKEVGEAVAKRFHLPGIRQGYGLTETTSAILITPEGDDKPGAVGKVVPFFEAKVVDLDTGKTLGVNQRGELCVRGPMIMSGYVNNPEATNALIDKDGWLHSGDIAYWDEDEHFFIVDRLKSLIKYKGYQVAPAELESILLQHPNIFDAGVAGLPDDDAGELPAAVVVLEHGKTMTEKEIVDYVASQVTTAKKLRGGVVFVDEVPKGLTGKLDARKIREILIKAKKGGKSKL
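Purified P. pyralis luciferase, 10 nM final, with Km-level 10 uM D-luciferin and 10 uM ATP in 50 mM Tris acetate pH 7.5, 10 mM Mg acetate, 0.01% Tween-20, 0.05% BSA; 6-point qHTS titration about 60 µM downward; luminescence read.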
SMN2 splice up: qHTS Assay for Enhancers of SMN2 Splice Variant Expression; HEK293 SMN2-luciferase splicing reporter, luminescence, 30-36 h; Potency, µM (highest dose often 46.1 µM), usual class: activators; 210,000 tested, 2.8% active; further: nearly all actives have a fitted effect of over 55% in size
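qHTS luciferase splicing reporter: luminescence rises when SMN2 exon 7 is included in transfected HEK293 cells. Compound exposure lasted 30-36 h at 37C, with 4.5 mM final sodium butyrate as control, followed by a ONE-Glo read.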
ELG1 DNA repair: qHTS screen for small molecules that inhibit ELG1-dependent DNA repair in human embryonic kidney (HEK293T) cells expressing luciferase-tagged ELG1; HEK293T ELG1-luciferase reporter, luminescence, 16 h; DNA damage induced by 5-fluorouridine; Potency, µM (top dose mostly 46.1 µM), hits mostly inhibitors; 330,000 tested, 2.3% active; further: nearly all actives have a fitted effect of over 55% in size
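Luminescence from the luciferase reporter, measured 30 min after ONE-Glo reagent at room temperature, was the read-out. Beforehand, 2,000 cells per well were exposed for 16 hr at 37 °C to 5-fluorouridine together with compound or vehicle.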
NPC1 prom act: qHTS Assay for NPC1 Promoter Activators | Potency, µM (titrated, usually from 9.22 µM), usual class: activators | Huh7 NPC1 promoter luciferase reporter, 24 h | 320,000 tested, 2.4% active; further: nearly all actives have a fitted effect of over 60% in size
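Huh7 cells stably carrying NPC1 promoter–luciferase, plated in Opti-MEM with 10% FBS for 2 h, were exposed to compound in DMSO for 24 h at 37 °C; luciferase reagent was added for 10 min and luminescence read.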
ELG1 genotoxic: qHTS screen for small molecules that induce genotoxicity in human embryonic kidney (HEK293T) cells expressing luciferase-tagged ELG1; HEK293T ELG1-luciferase reporter, luminescence, 16 h; 330,000 tested, 1.3% active; Potency, µM (top dose mostly 46 µM), most hits filed as activators; further: nearly all actives have a fitted effect of over 60% in size
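DMSO vehicle served as control against compound-treated ELG1-luciferase HEK293T cells; exposure lasted 16 hr at 37 °C and 5% CO2, followed by ONE-Glo luminescence detection after 30 min.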
Rab9 prom act: qHTS Assay for Rab9 Promoter Activators; Huh7 Rab9 promoter-luciferase reporter, luminescence, 24 h; Potency, µM (top dose mostly 9.22 µM), most hits filed as activators; 320,000 tested, 2.8% active; further: nearly all actives have a fitted effect of over 60% in size
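Huh7 reporter line, Rab9 promoter upstream of luciferase. Compound exposure 24 h at 37 °C in reduced-serum medium with 10% FBS. Read-out: luminescence.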
Hits are given with their value; - = inactive; ? = inconclusive; . = not tested or not shown; [ ] = remark or other dose. Shown are actives, neighbours in structure and some others; about 9.3% of the full set was active somewhere. The call rests on the fitted dose curve; in most records, active means well fitted curve in the direction sought with a large enough effect; inconclusive means small, poorly fitted or top-dose-only effect, or another doubt; inactive means no such curve, though single readings can be large; an effect the other way counts as inactive or inconclusive.

SMILES	FLuc modulator	SMN2 splice up	ELG1 DNA repair	NPC1 prom act	ELG1 genotoxic	Rab9 prom act
C/C(CC(=O)Nc1cc(C)ccn1)=N\NC(=O)c1ccc(C(C)(C)C)cc1	11µM	.	-	-	-	-
COc1ccccc1C(=O)Nc1nnc(-c2ccc(F)cc2)s1	4.8µM	.	?	3.2µM	-	4.5µM
CCOc1ccc(S(=O)(=O)N2CCCCC2)cc1NC(=O)C1CSC2(C)CCC(=O)N12 (stereo unspecified)	-	.	-	-	-	-
CC(=O)Oc1c(Cl)cc(Cl)cc1/C=C/c1ccc2ccccc2n1	-	.	?	-	-	?
O=C(NCC1CCCO1)C1CC(=O)N(c2ccc(Cl)cc2)C1 (stereo unspecified)	-	.	-	-	-	-
CSCCC(=O)N1CCCC(CO)(CCCc2ccccc2)C1 (stereo unspecified)	-	.	-	-	-	-
COc1ccc(CCN2C(=O)c3[nH]nc(-c4ccccc4O)c3C2c2ccccc2)cc1OC (stereo unspecified)	-	-	13µM	-	-	-
Cc1ccc(C)c(SCC(=O)Nc2oc(C)c3c(C)n[nH]c(=O)c23)c1	-	.	?	-	-	-
CC1=NNC(=O)C1CC(=O)N/N=C(\C)c1cccs1 (stereo unspecified)	-	-	-	-	-	-
COc1ccc(-n2ncc3c(NC(C)C)ncnc32)cc1	1.3µM	2.8µM	?	0.28µM	?	0.32µM
CCn1c(C(=O)NCc2ccccc2Cl)cc2sc(Cl)cc21	?	-	.	.	.	.
COc1ccc(-c2cc(C(=O)O)c(C)o2)cc1OC	1.7µM	0.63µM	?	?	?	0.32µM
c1cc(NNc2cccc(-c3nn[nH]n3)c2)cc(-c2nn[nH]n2)c1	.	-[9.22 µM]	.	.	.	.
O=C(O/N=C/c1ccc2c(c1)OCO2)c1ccccc1Cl	0.953µM	-	-	-	-	-
O=C(O)c1ccc(CNC(=O)c2ccc(C(F)(F)F)cc2)cc1	?	-	-	-	-	-
CCN(CC)CC(=O)Nc1cccc(S(=O)(=O)N2CCCC2)c1	-	.	-	-	-	-
CCOC(=O)Cc1csc(NC(=O)c2cccs2)n1	19µM	-	?	-	?	-
CC(C)NC(=S)N/N=C/c1ccc2c(c1)OCCO2	6.7µM	-	?	-	-	?
CCOc1ccc(NC(=O)CN(C)C(=O)Cc2n[nH]c(=O)c3ccccc23)cc1OCC	.	.	-	-	-	-
CCOc1ccc(N(CC(=O)NCCSCc2ccccc2Cl)S(C)(=O)=O)cc1	-	.	-	-	-	-
Cc1nnc(NC(=O)c2ccc(N3CCCC3=O)cc2)s1	24µM	.	?	?	?	2.2µM
CCOC(=O)c1cccc(NC(=O)c2cc3sccc3n2C)c1	24µM	14µM	?	0.35µM	?	0.89µM
CC(C)(C)OC(=O)C[C@@H]1C/C=C\C[C@@H](CC(=O)N[C@@H](CO)Cc2ccccc2)C(=O)NC[C@@H](c2ccccc2)OC1=O	.	.	7.3µM	.	-	.
COc1ccc(-c2cn3cc([N+](=O)[O-])ccc3n2)cc1OC	15.1µM	?	?	-	?	?
CC1=CC2=NC(=O)/C(=C\c3cccn3CCOc3ccc(C)c(C)c3)C(=N)N2O1	-	-[1.84 µM]	18µM	-	-	-
SMILES	FLuc modulator	SMN2 splice up	ELG1 DNA repair	NPC1 prom act	ELG1 genotoxic	Rab9 prom act
O=C(Nc1ccc2c(c1)OCO2)Nc1cnccn1	?	-	?	-	?	-
Cc1ccc(-c2cnc3c(Cl)c(C)nn3c2)cc1	1.35µM	3.16µM	?	?	?	0.447µM
O=C(Nc1cccs1)Nc1ccccc1Cl	27µM	-	-	-	?	-
CCN(CC)S(=O)(=O)c1ccc2oc(C(=O)Nc3cc(C)ccc3OC)c(C)c2c1	-	.	.	.	.	.
Cc1ccccc1Nc1ncnc2c1cnn2-c1ccccc1	17µM	11µM	?	?	8.2µM	?
Cc1ccc(-n2c(SCC(=O)N3CCc4ccccc43)nc3c([nH]c4ccccc43)c2=O)cc1	-	.	.	.	.	.
O=C(CSc1nnc(C2CC2)n1CC1CCCO1)Nc1ccc(Cl)cc1 (stereo unspecified)	-	.	-	-	-	-
CN(C(=O)CC(=O)Nc1ccc2nc3n(c(=O)c2c1)CCCCC3)c1ccccc1F	-	-	.	.	.	.
O=C1CCN(Cc2ccccc2)CCN1CCOc1ccccc1	24µM	.	?	?	-	3.5µM
CSc1ccc(/C=N/NC(=O)c2ccccc2Cl)cc1	15µM	-	?	-	?	?
Cc1ccc(Cn2c(-c3ccccc3)nc3ccccc32)cc1	?	-	.	.	.	.
CCOC(=O)Cn1cnc2c(cnn2-c2ccc(C)c(C)c2)c1=O	21.3µM	-	.	.	.	.
Cc1ccnc(N/C=C/C(=O)c2ccc(Br)cc2)c1	0.95µM	.	?	1.6µM	?	1.1µM
O=C1/C(=C/N(C(=O)c2ccco2)c2ccc(Br)cc2)Sc2ccccc21	0.34µM	.	?	?	12µM	?
CC(=O)c1cc2c(cc1NC(=O)CCn1cnnn1)OCO2	-	.	-	-	-	-
O=C(Nc1ccccc1C(=O)NCC1CCCO1)c1ccco1 (stereo unspecified)	-	-	-	-	-	-
CCOCCCNC(=O)c1cc(Sc2ccc(F)cc2)nc2ccccc12	-	-[1.84 µM]	18.4µM	-	-	-
COC(C[C@H]1O[C@H]1[C@H](O)[C@@H](C)OCc1ccccc1)OC	-	.	-	-	-	-
O=C(COc1ccc(OCc2ccccc2)cc1)NC1CCOC1=O (stereo unspecified)	21µM	-	?	-	-	-
O=C(C1CC1)N1CCN(c2nc3c(Cl)cccc3s2)CC1	-	.	.	.	.	.
CCn1nnnc1SCC(=O)Nc1nc2ccc(OC)cc2s1	12µM	-	?	-	-	-
COc1ccccc1C(=O)n1nc(-c2ccccc2)nc1NCc1ccco1	-	12.6µM	-	-	-	-
CCOc1ccc(-c2cc(C(=O)N3CCN(C)CC3)c3ccccc3n2)cc1	0.6µM	11µM	?	2.8µM	?	2.5µM
CCOC(=O)c1c(C)[nH]c(C2=NNC(=Nc3ccccc3)SC2)c1C	12µM	.	?	?	-	2.5µM
Cc1cc(C(=O)Nc2ccc(S(=O)(=O)N3CCCC3)cc2)no1	-	-	-	-	-	-
Cc1cccc(-c2cc3nc(-c4ccccc4)cc(=O)n3[nH]2)c1	7.6µM	.	?	2µM	?	2.8µM
C/C(=N\NC(=O)c1ccc(Cn2cc([N+](=O)[O-])cn2)o1)c1cccc(NC(=O)C(C)C)c1	-	-	?	-	-	-
CCOC(=O)c1nn(-c2ccc(C)cc2)cc1C(=O)c1ccccc1	1.9µM	11µM	?	4µM	2.6µM	2.8µM
COC(=O)c1c(NC(=O)CN2CCC3(O)CCCCC3C2c2cc(OC)ccc2OC)sc(C)c1C (stereo unspecified)	-	-	9.2µM	-	-	-
CCC(=O)Nc1c(-c2ccccc2Cl)c(=O)c2ccccc2n1CC	-	.	-	-	-	-
